Screening data (PubChem)
Sm TGR inh = inhibitors of Schistosoma mansoni thioredoxin glutathione reductase. 360,000 tested, 3% active. Potency, µM (top dose mostly 114 µM), without a hit: at the top dose activity change, negative = inhibition, usual class: inhibitors. purified TGR, DTNB reduction, TNB absorbance 405 nm; also: % is scaled to controls: 0 for no effect and ±100 for the full control effect; nearly all actives have a fitted effect of over 60% in size
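First, TGR (20 nM dispensed) and NADPH were mixed with compound. Second, a 15 min room-temperature incubation followed. Third, further NADPH and then DTNB were added to start the reaction. Finally, TNB absorbance was monitored kinetically.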
Pf growth 48h = P. falciparum growth inhibition at 48 hours (one generation); AID 504832; 310,000 tested, 5.9% active; P. falciparum luciferase growth in erythrocytes, 48 h; Potency, µM (top dose mostly 28.7 µM), for the others: at the top dose activity change, negative = inhibition, actives largely listed as inhibitors; also: % is scaled to controls: 0 for no effect and ±100 for the full control effect
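A one-generation exposure of luciferase-tagged malaria parasites in RPMI 1640/Albumax erythrocyte culture, 37 C and 5% CO2. Inhibition is inferred from decreased luminescence after adding detection reagent.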
AmpC inh no detg = blocks E. coli AmpC beta-lactamase in detergent-free assay; P00811; Potency, µM (highest dose often 57.1 µM), without a hit: at the highest dose activity change, negative = inhibition, most hits filed as inhibitors; AmpC nitrocefin hydrolysis, absorbance 480 nm, 0.0001% Triton; 330,000 tested, 0.52% active; AID 485341;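 also: plate controls were no compound for no effect and no enzyme for full effect; nearly all actives have a fitted effect of over 20% in size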
Target sequence (P00811 whole entry, looked up): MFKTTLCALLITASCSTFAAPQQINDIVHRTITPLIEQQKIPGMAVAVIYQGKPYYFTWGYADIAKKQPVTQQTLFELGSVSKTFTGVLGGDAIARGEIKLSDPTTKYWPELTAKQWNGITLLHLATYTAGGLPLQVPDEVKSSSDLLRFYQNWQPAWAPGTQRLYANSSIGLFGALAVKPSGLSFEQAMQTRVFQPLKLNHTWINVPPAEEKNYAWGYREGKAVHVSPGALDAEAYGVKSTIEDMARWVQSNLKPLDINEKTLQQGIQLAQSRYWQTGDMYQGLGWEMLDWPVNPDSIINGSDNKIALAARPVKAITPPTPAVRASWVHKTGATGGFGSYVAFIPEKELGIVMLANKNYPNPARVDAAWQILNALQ
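AmpC (5.3 nM in the dispensed reagent) in 20 mM phosphate pH 7.0 with 0.01% (detergent screen) or 0.0001% Triton X-100 was preincubated with compounds for 15 min at room temperature. Nitrocefin was then added from an 800 uM solution, and hydrolysis was followed at 480 nm.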
AmpC detergent = AmpC beta-lactamase inhibition with detergent present | AID 485294 | P00811 | AmpC hydrolysis of nitrocefin, absorbance 480 nm, 0.01% Triton | Potency, µM (series often up to 114 µM), for the others: at the highest dose activity change, negative = inhibition, most hits filed as inhibitors | 370,000 tested, 0.041% active;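 also: 0% = no-compound wells and -100% = no-enzyme wells; nearly all actives have a fitted effect of over 25% in size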
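20 mM phosphate pH 7.0 + 0.01% (detergent screen) or 0.0001% Triton X-100; 5.3 nM AmpC reagent; cpd preinc 15 min RT; nitrocefin (800 uM stock) to start; A480 q20 s × 4 min; Activity was normalised to no-enzyme and no-compound control wells.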
SARS PLP yeast = inhibitors of SARS-CoV papain-like protease in yeast; S. cerevisiae expressing SARS-CoV PLpro, growth rescue; Potency, µM (titrated, usually from 32.9 µM), for inactives: at the highest dose activity, positive = growth rescue, hits mostly activators; 330,000 tested, 0.19% active; calls by dose curve; also: 0% is about no effect; nearly all actives have a fitted effect of over 55% in size
Pf growth 96h = P. falciparum growth inhibition at 96 hours; P. falciparum luciferase reporter growth, 96 h; Potency, µM (titrated, usually from 28.7 µM), inactives show top-dose activity change, negative = inhibition, usual class: inhibitors; 320,000 tested, 6.9% active; AID 504834; also: % is scaled to controls: 0 for no effect and ±100 for the full control effect
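96 h incubation, 37 C, 5% CO2, of luciferase-reporter P. falciparum-infected RBCs (2% hematocrit, 0.05% parasitemia final) with test compounds; endpoint luminescence.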
* = called active by the depositor; ? = inconclusive; nt = no result given. In the library only some 12% were active in any assay of this set; here they are far more common. Unless noted, calls follow the shape of the dose curve; as a rule, active = well fitted curve in the direction sought with a large enough effect; inconclusive = small, poorly fitted or top-dose-only effect, or another doubt; inactive = no such curve, though single readings can be large; an effect the other way counts as inactive or inconclusive. Potency is read from the fitted curve at half-maximal effect.

SMILES	Sm TGR inh	Pf growth 48h	AmpC inh no detg	AmpC detergent	SARS PLP yeast	Pf growth 96h
Cc1cc(NC(=O)c2ccco2)ccc1NC(=O)Cc1cccs1	-5.6%	61.5%	-22.0%	-4.1%	6.4%	6.57µM*
O=C(c1ccco1)N1CCN(Cc2cc(=O)c(OCc3ccccc3Cl)co2)CC1	-1.3%	?	2.0%	?	1.6%	?
CCc1nnc2c(Nc3cccc(F)c3)nc3ccc(C(=O)c4ccccc4)cc3n12	6.8%	nt	nt	19.9%	nt	nt
CC(C)CC(=O)Nc1nc2nc(-c3ccccc3)cc(=O)n2[nH]1	2.3%	nt	nt	-0.2%	nt	nt
CCOC(=O)C(C)Oc1cccc2c(=O)n(CC(=O)Nc3cccc(OC)c3)ccc12 (stereo not drawn)	0.0%	-8.0%	7.08µM*	?	4.1%	2.8%
Cc1nc(N2CCN(C)CC2)c2sc(=S)n(-c3ccccc3)c2n1	-0.2%	2.5%	-10.7%	-9.4%	-12.7%	-28.2%
CCOC(=O)C1=C(C)N(CCCCCC(=O)O)C(=O)NC1c1cccc([N+](=O)[O-])c1 (stereo not drawn)	-21.0%	-2.6%	-10.1%	-18.9%	-6.1%	3.5%
N#Cc1ccc(NCC(=O)Nc2ccc(S(=O)(=O)N3CCCCC3)cc2)cc1	0.1%	9.28µM*	-23.5%	4.7%	8.1%	?
CCOc1ccc(NC(=O)COc2coc(CN3CCc4ccccc4C3)cc2=O)cc1	-8.2%	?	9.3%	0.0%	6.5%	-22.4%
Cc1ccccc1C(=O)NC(=S)NCCc1ccccc1	7.08µM*	17.8%	-21.2%	-8.9%	25.8%	-25.9%
Cc1ccc2nc3c(cc(C(=O)NCC4CCCO4)c(=N)n3CC3CCCO3)c(=O)n2c1 (stereo not drawn)	1.3%	44.6%	-10.0%	-11.7%	-0.5%	53.8%
Cc1nn(CC(=O)NCCc2ccccc2Cl)c(=O)c2nn(-c3ccccc3)c(C)c12	9.2%	nt	nt	25.3%	nt	nt
Cn1c(N2CCOCC2)nc(-c2ccccc2)c1-c1ccccc1	5.1%	nt	74.4%	?	-12.7%	4.9%
Cc1cccc(CN2CCN(CC(=O)NCCc3ccc(Cl)cc3)C2=O)c1	-9.0%	nt	nt	-0.9%	nt	nt
COC(CN(C)C(=O)c1ccc2c(c1)NC(=O)c1ccccc1S2)OC	-26.7%	1.47µM*	-5.5%	-1.8%	-0.5%	10.1%
CCOc1cc(C2c3c(-c4ccccc4O)n[nH]c3C(=O)N2CCc2ccccc2)ccc1O (stereo not drawn)	-9.3%	nt	nt	-2.6%	nt	nt
Cc1ccc(C(=O)NC(=S)N2CCN(C)CC2)cc1Br	-23.3%	-23.3%	-8.2%	2.9%	-7.6%	?
CCC1CCCCN1C(=O)NC(=O)c1ccccc1 (stereo not drawn)	1.9%	-5.9%	1.5%	2.2%	-3.2%	?
NC(=O)C1CCN(C2=C(NS(=O)(=O)c3ccc(Cl)cc3)C(=O)c3ccccc3C2=O)CC1	11.2µM*	?	79.8%	-1.0%	0.2%	-5.6%
COc1ccccc1NC(=O)C(=O)NCC(c1cccnc1)N1CCc2ccccc2C1 (stereo not drawn)	0.4%	nt	nt	11.3%	nt	nt
COc1ccccc1N1CCN(C(=O)c2cc3c(s2)CCC3)CC1	-5.1%	nt	50.3%	-11.2%	1.6%	13.1µM*
Cc1nc2cccnc2n1C1CCN(C(=O)Nc2ccccc2C(F)(F)F)CC1	-0.2%	nt	nt	10.1%	nt	nt
Cc1cccc(C)c1NC(=S)N/N=C/c1ccc(OCCC(C)C)cc1	-1.2%	nt	-36.7%	-6.6%	?	3.29µM*
COc1ccccc1C(=O)NCCC(=O)N1CCN(c2ccccc2O)CC1	-18.4%	11.7µM*	32.3%	-13.6%	-3.6%	?
COc1ccc(S(=O)(=O)N2CCCCC2)cc1NC(=O)C1CSC2(C)CCC(=O)N12 (stereo not drawn)	-2.7%	?	4.9%	-7.4%	2.9%	10.4%
SMILES	Sm TGR inh	Pf growth 48h	AmpC inh no detg	AmpC detergent	SARS PLP yeast	Pf growth 96h
CN(C)S(=O)(=O)c1ccc(N2CCCC2)c(C(=O)NNC(=O)c2ccccc2)c1	-15.7%	7.38µM*	-31.1%	1.8%	-9.1%	?
CC(C)CN(Cc1cc(=O)oc2cc(-c3ccccc3)c(O)cc12)CC(C)C	-17.4%	0.329µM*	-43.7%	-2.7%	-2.4%	?
CCCOC(=O)C1C2C=C[C@]3(CN(CCc4ccccc4)C(=O)[C@H]13)O2 (stereo partly drawn)	12.7%	?	33.9%	-8.4%	-3.0%	?
COc1ccc(C(=O)Nc2ccc(C)cn2)cc1S(=O)(=O)N1CCCc2ccccc21	-0.6%	11.7µM*	-15.5%	0.0%	-2.1%	?
CC(C)CC(=O)Nc1ccc(C(=O)CN2CCN(c3ccc(O)cc3)CC2)cc1	5.62µM*	-17.0%	-3.9%	9.3%	3.6%	-10.9%
COCCn1c(=N)c(C(=O)NCC2CCCO2)cc2c(=O)n3ccccc3nc21 (stereo not drawn)	5.9%	nt	nt	5.4%	nt	nt
COC(=O)c1cc2occc2n1Cc1c(F)cccc1Cl	-2.8%	1.2%	-40.8%	2.2%	17.1%	2.62µM*
CCOC(=O)N1CCC(NC(=O)c2ccccc2C(=O)O)CC1	0.6%	5.86µM*	-9.6%	1.9%	0.2%	0.0%
CC(=O)c1c(C)[nH]c(C(=O)COc2cc(C)ccc2C(C)C)c1C	-2.3%	nt	-21.3%	8.0%	-3.1%	4.65µM*
CCC(=O)NC(c1ccc(Cl)cc1Cl)c1ccc2cccnc2c1O (stereo not drawn)	0.5%	2.94µM*	-17.4%	-10.7%	0.9%	139.3%
COc1cc(CN2CC(=O)N(c3cccc(Cl)c3C)C2=S)cc(OC)c1OC	3.8%	2.62µM*	44.0%	-6.3%	-5.3%	-0.3%
Cc1cccc(NS(=O)(=O)c2cccc(C(=O)NCc3ccccc3CN3CCOCC3)c2)c1	-1.8%	?	-14.0%	-5.6%	-20.5%	?
CCc1nc2ccccc2c(NC(=O)CN2CC(C)CC(C)C2)c1C (stereo not drawn)	16.9%	-20.8%	33.8%	-0.5%	2.7%	9.28µM*
Cc1ccc(C)n1C(CC(=O)O)c1ccc(C#N)cc1 (stereo not drawn)	39.8µM*	20.6%	-12.5%	2.3%	-0.3%	?
COc1ccc2nc(SCC(=O)NCc3ccccc3)[nH]c2c1	-23.3%	9.7%	-20.9%	-0.4%	-8.7%	?
CCOc1ccc(NC(=O)C2CCC(CNc3c(N4CCCCC4)c(=O)c3=O)CC2)cc1 (stereo not drawn)	10.2%	6.57µM*	25.2%	-8.0%	0.5%	5.86µM*
CCOc1ccc(Nc2nc3c(c(=O)[nH]2)CCCC3)cc1	-3.0%	2.33µM*	-23.3%	-9.0%	3.3%	234.8%
Cc1cn(C)c(CC(=O)N2CCN(c3cccc(C(F)(F)F)c3)CC2)c1C(=O)O	7.4%	nt	nt	7.2%	nt	nt
CCOC(=O)[C@H]1[C@H]2COc3ccc(Br)cc3[C@@H]2N2C(=O)c3c(C)cc(C)cc3NC(=O)[C@@]12C	nt	nt	-1.4%	nt	-3.2%	nt
Cc1cc(C)c(NC(=O)CN2c3ccccc3S(=O)(=O)c3ccccc32)c(C)c1	0.2%	nt	nt	23.2%	nt	nt
